# Reference: PubChem BioAssay (NCI)
# The panel holds about 83,000 compounds, 20% with a hit somewhere; the sample as a whole holds those more often.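 Testing used 96-well plates and a 48-hour single-concentration exposure. Example: -40 means 40% of the starting cells died.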 Active and inactive are the calls of the source. Rule for the calls: active = growth percent below 10; inactive = the rest.
# Tested on: HL-60(TB) leukemia
# Assay: NCI-60 one-dose screen, 48 h (100 = growth as untreated, 0 = no growth, -100 = all killed)
# Settings: 10 µM unless noted
row,SMILES,growth
1,C[C@]12CC[C@H]3[C@@H](CC=C4C[C@@H](O)CC[C@@]43C)[C@@H]1CC[C@@H]2C(=O)C/C=N/O,78.9% (inactive)
2,N=C1S/C(=C/c2ccc(-c3ccc4c(c3)C(=O)NC4=O)o2)C(=O)N1c1ccc(Br)cc1,50.5% (inactive)
3,CNC(C)[C@H]1CCC2C3CC=C4C(=O)[C@@H](NC(=O)C=C(C)C)CC[C@]4(C)C3CC[C@@]21C (stereo partly drawn),-67% (active)
